From PubChem BioAssay (Tox21)
Inconclusive results are not listed. Active and inactive are the calls of the source. The call rests on the fitted dose curve; in most records, active means well fitted activation curve with a large enough effect in the repeat runs; inconclusive means weak or mixed curves; inactive means flat fitted curve, though single readings scatter. Where a SMILES comes first, the peptide text is derived from it. [ ]: non-standard residue; d: D form. pGlu = O=C1CC[C@@H](C(=O)O)N1
On the % scale 0 is the no-effect control and ±100 the full control effect.

Assay: A CellTox Green Cytotoxicity Assay to monitor cytotoxicity in HepG2 cells - 24 hour (AID 1224878); further: nearly all actives have a fitted effect of over 45% in size
Details: CellTox Green fluorescence; series mostly up to 76.8 µM
From the text: National Center for Advancing Translational Sciences [NCATS]
NIH Chemical Genomics Center [NCGC]
U.S. Environmental Protection Agency [EPA]
National Institutes of Environmental Health Sciences [NIEHS]
National Toxicology Program [NTP]
Cell-based models are critical for drug discovery. Determining the natural cytotoxic effects resulting from test compounds is an essential research activity. A CellTox Green Cytotoxicity Assay to monitor cytotoxicity in real time of continues cell culture during 40 hours of the compound treatment was used to screen Tox21 10K library compounds in HepG2 cells. CellTox Green Cytotoxicity Assay is a nonlytic, homogeneous, biofluorescent method to measure cytotoxicity in cell culture after experimental manipulation. The assay system uses a proprietary asymmetric cyanine dye that is excluded from viable cells but preferentially stains the dead cell's DNA. […] Viable cells produce no appreciable increases in fluorescence. Therefore, the fluorescence signal produced by the binding interaction with dead cell DNA is proportional to cytotoxicity.
The mixture of HepG2 cell suspension and reagents were dispensed at 600cells/6 ul/well in 1536-well tissue culture treated black solid bottom plates using a Multidrop dispenser. After the assay plates were incubated at a 37 C/5% CO2 incubator for 5 hours, 23 nL of compounds dissolved in DMSO, positive and negative controls was transferred to the assay plate by a pintool work station. The plates were incubated at 37 C for 40 hours. The fluorescence intensity were measured at 0h, 8h, 16h, 24h, 32h and 40h time points using ViewLux plate reader during compound treatment.
With `CNCC(O)c1ccc(O)c(O)c1` (stereo not given) the outcome was “inactive”. For `CCOC(=O)c1ccccc1`, the outcome was “inactive”. In the case of `Nc1ccncc1N`, the outcome is reported as “inactive”. In the case of `CCCCCCCCCCCCCCCCCCO`, the outcome is reported as “inactive”. For `CC(C)(CCC(=O)O)C(=O)O`, the outcome was “inactive”. For `CCOC(=O)c1cnc2c(cnn2CC)c1NN=C(C)C`, the outcome was “inactive”. In the case of `CC(=O)c1ccccc1[N+](=O)[O-]`, the outcome is reported as “inactive”. In the case of `C[N+](C)(C)CCCCCCCCCC[N+](C)(C)C`, the outcome is reported as “inactive”. In the case of `CCOC(=O)COC(=O)c1ccccc1C(=O)OCC`, the outcome is reported as “inactive”. In the case of `NCCCC[C@H](N[C@@H](CCc1ccccc1)C(=O)O)C(=O)N1CCC[C@H]1C(=O)O`, the outcome is reported as “inactive”. In the case of `CCCn1cc[n+](C)c1C`, the outcome is reported as “inactive”. In the case of `CC1=CC(=O)[C@H]2C[C@@H]1C2(C)C`, the outcome is reported as “inactive”. In the case of `FB(F)F`, the outcome is reported as “inactive”. For `CC(C)(C)C(=O)c1ccccc1`, the outcome was “inactive”. With `C=CCCC(=O)O` the outcome was “inactive”. In the case of `COc1c(N2CCNC(C)C2)c(F)cc2c(=O)c(C(=O)O)cn(C3CC3)c12` (stereo not given), the outcome is reported as “inactive”. For `OCCc1ccccn1`, the outcome was “inactive”. For `O=S(=O)(O)c1cccc2ccccc12`, the outcome was “inactive”. With `CC(C)CC(C)(N)C#N` (stereo not given) the outcome was “inactive”. With `CCCCCC(C)N` (stereo not given) the outcome was “inactive”. In the case of `C=C[Si](OC(C)=O)(OC(C)=O)OC(C)=O`, the outcome is reported as “inactive”. With `Cc1ccnc(NS(=O)(=O)c2ccc(N)cc2)n1` the outcome was “inactive”. In the case of `CCCC(=O)O[C@]1(C(=O)CC)CC[C@H]2[C@@H]3CCC4=CC(=O)CC[C@]4(C)[C@H]3[C@@H](O)C[C@@]21C`, the outcome is reported as “inactive”. For `C1CCC2(CCCCO2)OC1`, the outcome was “inactive”. For `CN(C)CCN(C)CCN(C)C`, the outcome was “inactive”. With `CC(C)(N)C#N` the outcome was “inactive”. For `c1ccc(Cc2ccccc2)cc1`, the outcome was “inactive”. For `CN(C)C(=O)Oc1ccc[n+](C)c1`, the outcome was “inactive”. For `CCOCC(C)O` (stereo not given), the outcome was “inactive”. In the case of `CC(C)=CCC/C(C)=C/C#N`, the outcome is reported as “inactive”. For `COc1cc(-c2ccc(=O)[nH]n2)ccc1OC(F)F`, the outcome was “inactive”. With `CCCCc1nc(Cl)c(CO)n1Cc1ccc(-c2ccccc2-c2nn[nH]n2)cc1` the outcome was “inactive”. With `CCCCN(CCC(=O)OCC)C(C)=O` the outcome was “inactive”. With `[O-][n+]1cccc(CO)c1` the outcome was “inactive”. For `CC(C)C[C@@H](N)C(=O)O`, the cytotoxicity was -14.3% [at 15.8 µM] (inactive). For `Cc1coc2ccccc2c1=O`, the outcome was “inactive”. With `CCNC(=O)[C@@H]1CCCN1C(=O)[C@H](CCCN=C(N)N)NC(=O)[C@H](CC(C)C)NC(=O)CNC(=O)[C@H](Cc1ccc(O)cc1)NC(=O)[C@H](CO)NC(=O)[C@H](Cc1c[nH]c2ccccc12)NC(=O)[C@H](Cc1cnc[nH]1)NC(=O)[C@@H]1CCC(=O)N1` ([pGlu]HWSYGLRP-NHEt) the outcome was “inactive”. In the case of `CCCCOCCOC(=O)CCCCCCCCC(=O)OCCOCCCC`, the outcome is reported as “inactive”. In the case of `CC1=NS(=O)(=O)c2cc(Cl)ccc2N1`, the outcome is reported as “inactive”. With `CCCCN1C=CN(C)C1` the cytotoxicity was -16.6% [at 15.8 µM] (inactive).
